SMILES strings stand for the structures. The panel holds about 79,000 compounds, 15% with a hit somewhere; the sample as a whole holds those more often. Active and inactive are the calls of the source. Cut-off read from the data, not from the text of the source: active = growth inhibition above about 70%; inactive = the rest. Where a SMILES comes first, the peptide text is derived from it. [ ]: non-standard residue; d: D form. The star is where a group is joined. mTyr = N[CH](Cc1cccc(O)c1)C(=O)O; Cbz = O=C(OCc1ccccc1)*; OBn = c1ccc(CO*)cc1

The assay is described as follows: NCI Yeast Anticancer Drug Screen. Data for the cln2 rad14 strain (AID 165).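 Note: 0% = growth equal to vehicle treated cultures.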 The conditions noted are these: S. cerevisiae cln2 rad14 strain, at 5.0 µM (retest, dose inferred, filed as 0.5), stronger effect = higher value. The procedure, abridged:
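The screen exposed genetically defined yeast (cln2 rad14) to test compounds and scored growth inhibition relative to vehicle-treated controls.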
For `CC12CCC(c3sc(N)c(C#N)c31)C2(C)C` (stereo not given), the growth inhibition was 3% (inactive).

As for `O=C1/C(=C/c2cccc(F)c2)CCCc2ccccc21`, the growth inhibition was -14% (inactive).

As to `CC(=O)N[C@H]1CC[C@H]2[C@@H]3CCC4=CC(=O)CC[C@]4(C)[C@H]3CC[C@]12C`, the growth inhibition is -8% (inactive).

As to `C/C(=N/O)c1ccc2c(c1)C(=NO)c1cc(/C(C)=N/O)ccc1-2`, the growth inhibition is 14% (inactive).

Regarding `Cc1cccc(N2C(c3ccccc3)c3ccc(C)cc3NS2=O)c1` (stereo not given), the growth inhibition is 1% (inactive).

Consider `[Pt].c1ccc(P(CCP(CCP(c2ccccc2)c2ccccc2)CCP(c2ccccc2)c2ccccc2)c2ccccc2)cc1`, for which the growth inhibition is 6% (inactive).

For `Cc1cc(I)ccc1NC(=S)Nc1ccccc1F`, the growth inhibition was -19% (inactive).

Turning to `FC(F)(F)c1ccccc1NC(=S)SCc1ccc(Cl)cc1`, the growth inhibition was -3% (inactive).

On to `COC(=O)C1(C)CC2C(C)(CCC3(C)C4=CC=C5C(=CC(=O)C(O)=C5C)C4(C)CCC23C)CC1O` (stereo not given), for which the growth inhibition is 51% (inactive).

As to `CC1CCC(=NNC(N)=O)CC1` (stereo not given), the growth inhibition was -5% (inactive).

With `CCOC(=O)C(NS(=O)(=O)c1ccccc1)(C(F)(F)F)P(=O)(OCC(C)C)OCC(C)C` (stereo not given), the growth inhibition was 2% (inactive).

`O=[N+]([O-])c1ccc(/C=N/NC2=CS(=O)(=O)C=C2)cc1`: the growth inhibition is -2% (inactive).

For `CC(C)c1ccc2c(c1)CCC1C(C)(CNC(=O)S)CCCC21C.[Zn+2]` (stereo not given), the growth inhibition was 10% (inactive).

For the compound `Cc1ccc(N=Nc2sc(N)nc2C)cc1C`, the growth inhibition is -58% (inactive).

As for `CC(C)(C)C1CCC2c3c([nH]c4ccccc34)C3C(=O)N(c4ccc(C(=O)O)cc4)C(=O)C3C2C1` (stereo not given), the growth inhibition is 89% (active).

Regarding `O=C(CBr)Nc1ccc(Cc2ccc(NC(=O)CBr)cc2)cc1`, the growth inhibition is 24% (inactive).

Turning to `O=c1[nH]c2c([N+](=O)[O-])cc(Cl)cc2nc1/C=C(\O)c1ccc(Cl)cc1`, the growth inhibition was -27% (inactive).

As for `CCOC(=O)C1=C(N)N(S(=O)(=O)c2ccc(C)cc2)CCC(C(=O)OC)=C1`, the growth inhibition was 5% (inactive).

Turning to `CC(C)=CC(=O)OC(CCCc1ccccc1)c1ccc2c(c1)OCO2` (stereo not given), the growth inhibition is 0% (inactive).

Consider `OCCN(CCO)c1cc(/C=C/c2ccnc3ccccc23)nc2ccccc12`, for which the growth inhibition was -1% (inactive).

With `CCCCCCCCCCCC(=O)OCC1CO1` (stereo not given), the growth inhibition is 29% (inactive).

Regarding `CCCCCCCCCCCCCCCCCC1=NCCN1`, the growth inhibition was 1% (inactive).

For `CC(=O)OCC1OC(OC2C=C(O[Si](C)(C)C)C[C@H]3C(=O)C=CC(=O)[C@@H]23)C(OC(C)=O)C(OC(C)=O)C1OC(C)=O` (stereo not given in full), the growth inhibition was 2% (inactive).

In the case of `C[C@]12CC[C@H]3[C@@H](CCC4=CC(=O)CC[C@@]43C)[C@@H]1CC[C@@H]2C(=O)C=O`, the growth inhibition was 5% (inactive).

For the compound `CCCCCC(O)C(C)CO` (stereo not given), the growth inhibition is -7% (inactive).

`CC(=O)Oc1ccc(-c2ccccc2)cc1Br`: the growth inhibition was 7% (inactive).

As for `COC(=O)C(Cc1cccc(O)c1)NC(=O)C(CC(=O)OCc1ccccc1)NC(=O)OCc1ccccc1` (stereo not given) (Cbz-Asp(OBn)-[mTyr]-OMe; configuration not given here), the growth inhibition is 9% (inactive).

Take `CCC(CO)Nc1nc2cc(Br)ccc2c2ccc(Br)cc12` (stereo not given): the growth inhibition was 8% (inactive).

Take `Cc1cc(Br)ccc1NC(=O)/C=C/C(=O)O`: the growth inhibition is 10% (inactive).

Regarding `CCO/C=C1N=C(/C=C/c2ccccc2Cl)OC/1=O`, the growth inhibition is 9% (inactive).

On to `O=S(=O)(Nc1ccccc1C(F)(F)F)c1ccc(F)cc1`, for which the growth inhibition is -21% (inactive).

Consider `N#CSCC(=O)c1ccc2ccccc2c1`, for which the growth inhibition is 68% (inactive).

Turning to `O=[N+]([O-])/C(Cl)=C(\Nc1ccccc1)C(Cl)=C(Cl)Cl`, the growth inhibition was 64% (inactive).

As to `C/C(=N/NC(=O)c1ccccc1S(N)(=O)=O)C(CN1CCCCC1)C(C1=C(O)C2C=CC=CC2OC1=O)c1ccccc1` (stereo not given), the growth inhibition is 8% (inactive).

Turning to `N#Cc1c([N+](=O)[O-])cc(C(F)(F)F)cc1[N+](=O)[O-]`, the growth inhibition is 82% (active).

For the compound `CCCCCCCCCCCCO`, the growth inhibition was 0% (inactive).

Consider `S=C(N/N=C/c1ccccn1)N1CC2CCC(CC2)C1`, for which the growth inhibition is 97% (active).

On to `ClC1(c2ccccc2)c2ccccc2-c2ccccc21`, for which the growth inhibition is -1% (inactive).

As for `Cc1ccc(SCC#CC#CCS(=O)c2ccc(C)cc2)cc1` (stereo not given), the growth inhibition was 44% (inactive).

In the case of `CCCCCCCOc1ccc(C=O)cc1OC`, the growth inhibition is -2% (inactive).

Source of the values: PubChem BioAssay (NCI).
